Data on ten compounds can be found in PubChem BioAssay (NCI).

Several values for one entry are separate records, joined by “and”; a condition that tells them apart may be missing. Equal entries are not always repeated. The panel holds about 83,000 compounds, 20% with a hit somewhere; the sample as a whole holds those more often.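 Single-concentration screen, 48 h exposure, 96-well plates. Endpoint: percent growth. Below 10 = active.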 Activity calls are given as the source filed them.

Test systems include SK-MEL-2 melanoma; SN12C renal; UO-31 renal; TK-10 renal; ACHN renal; CAKI-1 renal; A498 renal; MOLT-4 leukemia.
Assay in all cases: NCI-60 one-dose screen, 48 h (100 = growth as untreated, 0 = no growth, -100 = all killed)
The next assay has as its system EKVX NSCLC. As to conditions: 10 µM unless noted.
The next assay concerns CCRF-CEM leukemia. As to conditions: 10 µM unless noted.

With `O=[N+]([O-])c1ccc(N2CCN=N2)cc1`, the growth in the assay with SK-MEL-2 melanoma (10 µM unless noted) was 92.2% (inactive); in the assay with EKVX NSCLC, 85.7% (inactive); with SN12C renal (10 µM unless noted), 88.9% (inactive); with UO-31 renal (10 µM unless noted) it was 64.3% (inactive); in the assay with TK-10 renal (10 µM unless noted), 85.5% (inactive); in the assay with ACHN renal (10 µM unless noted), 64.9% (inactive). Further, the growth in the assay with CAKI-1 renal (10 µM unless noted) was 79.4% (inactive); in the assay on A498 renal (10 µM unless noted) it was 72.3% (inactive); in the assay with CCRF-CEM leukemia, 91.2% (inactive).
Consider `COc1cc2oc3cc(=O)cc4oc(-c5ccccc5)cc(c2c2c1CCC(c1ccccc1)O2)c43` (stereo unspecified), for which the growth was 95.8% (inactive) with SK-MEL-2 melanoma (10 µM unless noted); 88.4% (inactive) with EKVX NSCLC; 78.3% (inactive) in the assay with SN12C renal (10 µM unless noted); 57.9% (inactive) in the assay on UO-31 renal (10 µM unless noted); 120% (inactive) with TK-10 renal (10 µM); 59.8% (inactive) and 8.17% (active) in the assay with TK-10 renal (100 µM). In addition, the growth in the assay on ACHN renal (10 µM unless noted) is 72.7% (inactive); with CAKI-1 renal (10 µM unless noted), 57.4% (inactive); in the assay with A498 renal (10 µM unless noted) it was 114% (inactive); in the assay with CCRF-CEM leukemia it was 88.3% (inactive); in the assay on MOLT-4 leukemia (10 µM unless noted), 72.5% (inactive).
With `Cc1ccc(S(=O)(=O)n2ccnc2)cc1`, the growth with SK-MEL-2 melanoma (10 µM unless noted) was 96.7% (inactive); in the assay with EKVX NSCLC, 90.7% (inactive); in the assay on SN12C renal (10 µM unless noted) it was 107% (inactive); in the assay on UO-31 renal (10 µM unless noted), 89.9% (inactive); in the assay on TK-10 renal (10 µM unless noted) it was 93% (inactive); in the assay with ACHN renal (10 µM unless noted), 104% (inactive). Besides, the growth was 75.3% (inactive) with CAKI-1 renal (10 µM unless noted), 96.5% (inactive) in the assay on A498 renal (10 µM unless noted) and 120% (inactive) with CCRF-CEM leukemia.
On to `O=COCCCc1ccccc1`, for which the growth in the assay on SK-MEL-2 melanoma (10 µM unless noted) is 101% (inactive); in the assay with EKVX NSCLC, 98.8% (inactive); in the assay with SN12C renal (10 µM unless noted), 105% (inactive); in the assay with UO-31 renal (10 µM unless noted) it was 93.2% (inactive); in the assay on TK-10 renal (10 µM unless noted), 92.8% (inactive); in the assay on ACHN renal (10 µM unless noted), 110% (inactive). In addition, the growth in the assay with CAKI-1 renal (10 µM unless noted) is 106% (inactive); in the assay with A498 renal (10 µM unless noted) it was 83.2% (inactive); with CCRF-CEM leukemia, 108% (inactive).
With `COC(=O)c1cc(C(=O)OC)cc([N+](=O)[O-])c1`, the growth in the assay on SK-MEL-2 melanoma (10 µM unless noted) was 109% (inactive); in the assay with EKVX NSCLC it was 105% (inactive); in the assay on SN12C renal (10 µM unless noted) it was 111% (inactive); with UO-31 renal (10 µM unless noted), 83.6% (inactive); with TK-10 renal (10 µM unless noted) it was 110% (inactive); with ACHN renal (10 µM unless noted) it was 106% (inactive). For the same compound, the figures for the growth with CAKI-1 renal (10 µM unless noted), in the assay on A498 renal (10 µM unless noted) and with CCRF-CEM leukemia were 109% (inactive), 93.8% (inactive) and 102% (inactive), respectively.
With `CN(C=O)c1ccccc1`, the growth in the assay on SK-MEL-2 melanoma (10 µM unless noted) was 103% (inactive); with EKVX NSCLC, 86.6% (inactive); in the assay with SN12C renal (10 µM unless noted), 93.3% (inactive); with UO-31 renal (10 µM unless noted), 65.5% (inactive); in the assay with TK-10 renal (10 µM unless noted), 121% (inactive); in the assay with ACHN renal (10 µM unless noted), 92% (inactive). Moreover, the growth in the assay on CAKI-1 renal (10 µM unless noted) was 88.2% (inactive); with A498 renal (10 µM unless noted), 98% (inactive); in the assay with CCRF-CEM leukemia, 95.7% (inactive).
With `O=C(O)c1cc(=O)[nH]c(=O)[nH]1`, the growth in the assay on SK-MEL-2 melanoma (10 µM unless noted) was 111% (inactive) and 65.2% (inactive); in the assay on EKVX NSCLC it was 93.6% (inactive) and 115% (inactive); in the assay with SN12C renal (10 µM unless noted), 98.7% (inactive) and 98.5% (inactive); in the assay with UO-31 renal (10 µM unless noted) it was 78.8% (inactive) and 42.2% (inactive); in the assay on TK-10 renal (10 µM unless noted), 106% (inactive) and 135% (inactive); in the assay with ACHN renal (10 µM unless noted) it was 94.7% (inactive) and 95.2% (inactive). Moreover, the growth is 94.9% (inactive) and 119% (inactive) in the assay with CAKI-1 renal (10 µM unless noted); 94.3% (inactive) and 71.1% (inactive) in the assay with A498 renal (10 µM unless noted); 105% (inactive) and 74.4% (inactive) in the assay on CCRF-CEM leukemia.
On to `O=c1ccn2c(n1)OC1CC2OC1COC(c1ccccc1)(c1ccccc1)c1ccccc1` (stereo unspecified), for which the growth was 113% (inactive) in the assay with SK-MEL-2 melanoma (10 µM); 31.5% (inactive) with SK-MEL-2 melanoma (100 µM); 96.3% [100 µM] (inactive) in the assay on EKVX NSCLC; 103% (inactive) in the assay on SN12C renal (10 µM); 69.2% (inactive) with SN12C renal (100 µM); 97% (inactive) in the assay on UO-31 renal (10 µM). Besides, the growth was 89.9% (inactive) in the assay with UO-31 renal (100 µM); 134% [100 µM] (inactive) in the assay on TK-10 renal (10 µM unless noted); 92% (inactive) with ACHN renal (10 µM); 82.5% (inactive) in the assay on ACHN renal (100 µM); 102% (inactive) in the assay on CAKI-1 renal (10 µM); 65.7% (inactive) in the assay on CAKI-1 renal (100 µM). In addition, the growth with A498 renal (10 µM) was 116% (inactive); with A498 renal (100 µM), 139% (inactive); with CCRF-CEM leukemia, 81.8% [100 µM] (inactive); in the assay with MOLT-4 leukemia (10 µM) it was 104% (inactive); in the assay with MOLT-4 leukemia (100 µM), 74.4% (inactive).
Take `CS/C(=C\c1ccc(C(=O)c2ccc(C)cc2)n1C)S(C)=O` (stereo unspecified): the growth is 98.8% (inactive) in the assay with SK-MEL-2 melanoma (10 µM); 81.4% (inactive) in the assay on SK-MEL-2 melanoma (100 µM); 82% (inactive) in the assay with SN12C renal (10 µM); 80.9% (inactive) in the assay on SN12C renal (100 µM); 92.2% (inactive) with UO-31 renal (10 µM); 57.8% (inactive) in the assay on UO-31 renal (100 µM). The growth was 108% (inactive) in the assay with TK-10 renal (10 µM); 87% (inactive) in the assay with TK-10 renal (100 µM); 87.4% (inactive) in the assay with ACHN renal (10 µM); 83.2% (inactive) in the assay on ACHN renal (100 µM); 75.5% (inactive) with CAKI-1 renal (10 µM); 63.2% (inactive) in the assay with CAKI-1 renal (100 µM). In addition, the results for the growth in the assay on CCRF-CEM leukemia, in the assay with MOLT-4 leukemia (10 µM) and with MOLT-4 leukemia (100 µM) were 72.5% [100 µM] (inactive), 93.9% (inactive) and 66.8% (inactive), respectively.
For the compound `O=C1C=CC[C@H](/C=C/c2ccccc2)O1`, the growth in the assay on SK-MEL-2 melanoma (10 µM unless noted) was -21.8% (active) and -43.1% (active); in the assay with EKVX NSCLC, 54.5% (inactive) and 56.3% (inactive); with SN12C renal (10 µM unless noted), 55.6% (inactive) and 9.16% (active); with UO-31 renal (10 µM unless noted), 38.8% (inactive) and 41% (inactive); in the assay with TK-10 renal (10 µM unless noted) it was 41.7% (inactive) and 22.3% (inactive); with ACHN renal (10 µM unless noted), 33.4% (inactive) and -36.3% (active). For the same compound, the growth with CAKI-1 renal (10 µM unless noted) was 11.4% (inactive) and 2.9% (active); in the assay with A498 renal (10 µM unless noted), -18.3% (active) and -10.1% (active); in the assay on CCRF-CEM leukemia it was 12.5% (inactive) and -3.54% (active).
